FECH inh: inhibitors of human ferrochelatase, primary screen, biochemical, purified FECH, Ni-mesoporphyrin absorbance | AID 1671448, 2021 | hit rate 3.3% among 20,000 | calls only at 10 µM (by protocol) | Ferrochelatase, mitochondrial (Homo sapiens), P22830 | Ni-mesoporphyrin absorbance 550 nm;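 active means enzyme reaction rate more than 3 SD below the solvent-only control wells on the same plate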;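 further: lower slope than DMSO wells means FECH inhibition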
Target sequence (P22830 whole entry, looked up): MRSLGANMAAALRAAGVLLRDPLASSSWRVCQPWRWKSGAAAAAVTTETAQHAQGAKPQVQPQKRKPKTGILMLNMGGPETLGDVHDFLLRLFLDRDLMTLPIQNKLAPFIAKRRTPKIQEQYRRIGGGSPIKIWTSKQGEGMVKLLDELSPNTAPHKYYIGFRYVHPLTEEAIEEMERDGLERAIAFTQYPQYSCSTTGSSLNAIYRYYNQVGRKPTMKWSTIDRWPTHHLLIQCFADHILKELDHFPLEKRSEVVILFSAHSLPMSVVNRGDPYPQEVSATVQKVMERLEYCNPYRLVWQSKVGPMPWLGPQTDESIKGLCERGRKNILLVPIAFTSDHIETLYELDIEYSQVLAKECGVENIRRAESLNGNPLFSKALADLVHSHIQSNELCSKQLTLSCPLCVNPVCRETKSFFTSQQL
Numbers without * were called inactive; i = inactive; + = active, no number. Many of the other results were omitted from the sample, so hits are more common in it than they were.

SMILES | FECH inh
Cc1cccc(N2CCN(C(=O)c3nc4ccccc4n(C)c3=O)CC2C)c1 (stereo not given) | +
O=C(c1csc(S(=O)(=O)Nc2ccccc2F)c1)N1CCCCC1 | i
Cc1cc(Cl)ccc1C(=O)NCc1cncn1CC(C)C | i
COc1cc(OC)c(NC(=O)CN2CCCN(Cc3ccccc3)S2(=O)=O)cc1Cl | +
Cc1cc(C)n2nc(CN(C(=O)c3ccc(F)cc3)c3ccc(F)cc3)nc2n1 | i
COc1ccc(CC(=O)Nc2ccccc2Sc2c(C)c(C)nc3nc(-c4ccccc4)nn23)cc1 | i
O=C(c1c[nH]c(=O)cn1)N1CCCCC1CCn1ccnc1 (stereo not given) | i
N[C@@H]1c2ccccc2C2(CCN(C(=O)c3nccc4ccccc34)CC2)[C@H]1O | i
Cc1cc(Sc2ccccc2NC(=O)Cc2cccs2)n2nc(-c3ccccc3)nc2n1 | i
COc1cccc(OCC(=O)Nc2cc(N3CCCS3(=O)=O)ccc2C)c1 | i
Cc1c(Cl)cccc1NC(=O)CN1CCCN(Cc2ccccc2Cl)S1(=O)=O | +
CC(C)(C)c1ccc(-c2nc3nc(CN4CCc5ccccc5C4)cc(=O)n3[nH]2)cc1 | +
CCC(CO)N(Cc1ccsc1)Cc1cnc2ccccc2c1 (stereo not given) | i
CCCNC(=O)c1[nH]cnc1C(=O)NC1CCCCC1 | i
CCOCc1nccc(-c2cc(C(=O)O)ccn2)n1 | +
COc1cccc(-c2cc(N3CCN(S(=O)(=O)c4ccc(F)cc4)CC3)ncn2)c1 | i
COc1ccc(/C=C/CN2CCN(c3nccc4ccccc34)CC2)cc1 | i
CCc1ccccc1NCc1nc2nc3c(c(=O)n2[nH]1)CCC3 | +
O=C(NCc1cccnc1Oc1ccccc1F)c1n[nH]c2c1CCCC2 | i
Cc1cc(NC(=O)COc2ccc(C(C)C)cc2)n(-c2ncnc3c2cnn3-c2cccc(C)c2C)n1 | +
COc1ccc(NC(=O)CN2CCCN(Cc3cccc(F)c3)S2(=O)=O)c(OC)c1 | i
CCS(=O)(=O)NCc1nc2cccnc2n1Cc1ccc(C)cc1 | i
CCCc1cc(=O)n2[nH]c(CNc3cc(Cl)ccc3OC)nc2n1 | i
CCc1c(C)nc2ncnn2c1Sc1ccc(NC(=O)c2cc(OC)c(OC)c(OC)c2)cc1 | i
CCc1cccc(C)c1NS(=O)(=O)c1cc(N2C(=O)CCS2(=O)=O)ccc1C | +
SMILES | FECH inh
Cc1ccc(OC2(C(=O)NCCN3C(=O)CCC3=O)CCNCC2)cc1 | i
Cc1ccc(NC(=O)CN2CCCN(Cc3cccc(F)c3)S2(=O)=O)cc1C | i
COc1cccc(Nc2cc(-c3ccc(C)cc3)nc(C)n2)c1 | i
CC(C)C(=O)Nc1nc2n(n1)C(c1c(F)cccc1Cl)C=C(c1ccccc1)N2 (stereo not given) | +
Cc1ccc(NC(=O)CN2CCN(Cc3ccc(F)cc3Cl)S2(=O)=O)cc1C | i
CCCCOc1ccc(S(=O)(=O)N2CCN(c3nc(C)cc(N4CCCCC4)n3)CC2)cc1 | i
Cc1ccc(C)c(S(=O)(=O)NCCn2c(-c3ccccc3)nc3cccnc32)c1 | i
Cc1nc2nc(-c3ccccc3)nn2c(Sc2ccccc2NC(=O)c2c(F)cccc2F)c1C | i
CCOc1ccc(NC(=O)CN2CCCN(Cc3cc(C)ccc3C)S2(=O)=O)cc1 | +
CCn1c(=O)n(CCCN(C)C)c(=O)c2cnc(-c3ccc(Cl)cc3)nc21 | i
COc1ccc(Nc2nc(N3CCN(C)CC3)nc3c2cnn3-c2ccccc2)cc1 | i
Cc1ccc(-c2cc(C(=O)NCCc3ccc(S(N)(=O)=O)cc3)no2)cc1 | i
CC(C)c1nccc(CN2CCC(NS(C)(=O)=O)CC2)n1 | i
Cc1ccccc1N1C(=O)N(CC(=O)NC2CCCC2)c2ccccc2S1(=O)=O | i
CSc1nc(NCCC2=CCCCC2)c(C#N)c(-c2ccccc2)n1 | +
Cc1ncc(-c2c(-c3ccccc3)ncn2CCCOc2cccnc2)[nH]1 | i
Cc1ccc(NS(=O)(=O)c2cc(N3C(=O)CCS3(=O)=O)ccc2C)cc1 | i
c1cnc2c(-c3nccn3CCc3cnc[nH]3)cccc2c1 | i
CN(Cc1nc(-c2cccnc2)no1)Cc1ccc(C2CCCO2)s1 (stereo not given) | i
CC(C)OC(=O)c1cc2ccsc2n1CC(=O)Nc1ccccc1F | i
COc1ccccc1NC(=O)Nc1nc(CC(=O)NCCc2ccc(S(N)(=O)=O)cc2)cs1 | i
CCN(CC1=CCN(Cc2cnc[nH]2)CC1)C(=O)c1ccco1 | i
CCc1nc2nc(C)c(NC(=O)Nc3cccc(C)c3)c(=O)n2[nH]1 | i
COc1ccccc1CNS(=O)(=O)c1cc(C(=O)N2CCCC2)cs1 | i
Cc1cccc(NCc2cc(=O)n3[nH]c(-c4ccc(C(C)(C)C)cc4)nc3n2)c1C | i
SMILES | FECH inh
COc1cccc(NCc2cc(=O)n3[nH]c(NCc4ccccc4Cl)nc3n2)c1 | +
Cc1ccccc1Oc1ncccc1CNC(=O)c1cc(=O)c2ccccc2o1 | i
CCc1nc2nc(C)c(NC(=O)Nc3cccc(Cl)c3)c(=O)n2[nH]1 | i
COc1ccc(CN2CCc3[nH]cnc3C2C(C)C)cc1O (stereo not given) | i
Cc1ccc(N(Cc2nc3nc(C)cc(C)n3n2)C(=O)c2ccc(C(C)(C)C)cc2)cc1 | +
Cc1ccc(N(Cc2nc3nc(C)cc(C)n3n2)S(=O)(=O)c2ccc(Cl)cc2)cc1 | +
c1nc(N2CCc3nc[nH]c3C2)c2cc[nH]c2n1 | i
C=CCNc1ccccc1C(=O)NCc1cc(-c2cccnc2)no1 | i
CCOc1ccc(Nc2nc(N3CCN(CC)CC3)nc3c2cnn3-c2ccccc2)cc1 | i
COCCNC(=O)C1(C)Cn2c(cc3ccsc32)C(=O)N1Cc1ccccc1C (stereo not given) | +
CCc1csc(CNC(=O)c2ccc(-c3ncn[nH]3)cc2)n1 | i
Cc1cccc(NC(=O)CN2CCCN(Cc3ccccc3)S2(=O)=O)c1 | i
C/C(=C\c1ccco1)CN(Cc1ccccn1)CC1CCCO1 (stereo not given) | i
CC(=O)c1c(C)nn(CC(=O)N2CCNCC2C(=O)N2CCCC2)c1C (stereo not given) | i
O=C1c2cccnc2CN1CCc1cnn(-c2ccccc2)c1 | i
O=C(c1ccccc1)N1CCC(NCCN2CCc3ccccc32)CC1 | i
CCc1ccc(S(=O)(=O)N2CCN(Cc3nc4cccnc4n3-c3ccc(C)cc3)CC2)cc1 | i
Cc1cccc(OCC(=O)Nc2cc(C)nn2-c2ncnc3c2cnn3-c2cccc(C)c2C)c1 | i
CN(Cc1n[nH]c2c1CCCC2)C(=O)CCNC(=O)c1ccccc1F | i
CCCCNc1nc(Nc2ccc(Cl)cc2)c2cnn(-c3ccccc3)c2n1 | i
O=C1Nc2cc(Cl)ccc2C(=O)N2CCCCC12 (stereo not given) | i
COc1ccc(OC)c(NC(=O)CN2CCCN(Cc3ccccc3)S2(=O)=O)c1 | i
CCc1cnc(C)nc1-c1cccc(C)c1C | i
Cc1cccc(N2CCN(c3ncc(NS(=O)(=O)c4ccccc4C)cc3C(=O)O)CC2C)c1 (stereo not given) | i
CC(C)CCNC(=O)c1nc[nH]c1C(=O)N1CCC(O)(c2ccc(Cl)cc2)CC1 | i
COc1ccc(CN(C)C(=O)CCN2CCCCO2)c2cccnc12 | i
